Activity calls are given as the source filed them. How the source made its calls: active means hit-call score of the fitted dose curve at least 0.9, where 1 is the maximum; inactive means score below 0.9.
assay: CEETOX_H295R_CORTIC: CeeTox H295R High-throughput Steroidogenesis Assay for Corticosterone (CORTIC) (AID 2283437); conditions: actives raise or lower the signal;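 further: corticosterone secreted into medium quantified by mass spectrometry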
Experimental: CEETOX_H295R is a cell-based, multiplexed-readout assay that uses H295R, a human adrenal gland cell line, with measurements taken at 48 hours after chemical dosing in a 96-well plate.CEETOX_H295R_CORTIC is one of 23 assay component(s) measured or calculated from the CEETOX_H295R assay. It is designed to make measurements of hormone induction, a form of inducible reporter, as detected with absorbance signals by HPLC-MS-MS technology.Data from the assay component CEETOX_H295R_CORTIC was analyzed into 1 assay endpoint. This assay endpoint, CEETOX_H295R_CORTIC, was analyzed with bidirectional fitting relative to DMSO as the negative control and baseline of activity. Using a type of inducible reporter, gain or loss-of-signal activity using HPLC-MS-MS was used to understand synthesis of Corticosterone in H295R cell line at 48hr of chemical exposure. To generalize the intended target to other relatable targets, this assay endpoint is annotated to the steroid hormone intended target family, where the subfamily is glucocorticoids.
Cell culture and media preparation procedures were conducted in accordance with OECD Test No. 456 guidelines, with minor modifications. H295R cells (ATCC CRL-2128) were expanded for 5 passages and frozen in batches in liquid nitrogen. Prior to the steroidogenesis assay, H295R cells were thawed and passed at least 4 times. The maximum passage was 10. Cells were maintained in a 1:1 mixture of DMEM/F12 supplemented with 5ml/L ITS+ Premix (BD Bioscience) and 12.5 ml/L Nu-Serum (BD Bioscience). After seeding cells into 96-well plates at 50-60% confluency, cells were allowed to adhere overnight. Prior to chemical testing, culture medium was replaced with 175 uL medium containing 10 uM forskolin to stimulate steroidogenesis for 48 hours. Following prestimulation, forskolin medium was replaced with medium containing test chemical solubilized in DMSO (ensuring a final concentration of 0.1% DMSO). Test chemicals were incubated for 48 hours, then the medium was removed and split into 2 vials containing approximately 75uL each, and stored at -80 C prior to hormone analysis. For steroid quantification, media samples were shipped to OpAns, LLC (Durham, NC) on dry ice, and samples were thawed to room temperature prior to liquid-liquid extraction. Steroid hormones were extracted from media samples using methyl tertbutyl ether (MTBE). An extra derivatization with dansyl chloride was included for estrogen (estrone and estradiol) detection only. Steroid hormones were separated by HPLC, eluted using a reverse phase C18 gradient with electrospray positive ionization, followed by quantification by tandem mass spectrometry (MS/MS). Data were acquired on a MassHunter Workstation Acquisition version B03.01 (Agilent Technologies, Inc.) and processed using MassHunter Quantitative Analysis for QQQ. Accuracy was determined for each hormone analyte from 3 standards to determine upper and lower limits of quantification (ULOQ and LLOQ, respectively) using a 7-point standard curve. Precision and accuracy of the extraction and quantification methods were calculated as the percent relative standard deviation (%RSD) of the spiked standards and percent spiked standard recovered, respectively. […] Test medium was removed following chemical exposure, and cell viability was evaluated in the same wells by MTT. MTT procedures were as follows: after removal of test medium, 500 uL of 0.5 mg/ml of 3-[4,5-dimethylthiazol-2-y]2,5-diphenyltetrazoliumbromide solution was added to the cells. Following a 4-hour incubation at 37 C and 5% CO2 to allow formazan-crystal formation, the MTT solution was removed and blue formazan salt crystals were solubilized using 500uL anhydrous isopropanol with shaking for 20 minutes. Absorbance was read at 570 and 650nm using a Packard Fusion microplate reader. Background correction of absorbance units was used to determine percent change relative to controls. […]

Compound	AC50	outcome
C#C[C@]1(O)CC[C@H]2[C@@H]3CCC4=Cc5oncc5C[C@]4(C)[C@H]3CC[C@@]21C	14.5 µM (active)	–
NC(=O)Nc1ccc(Cl)cc1	27.6 µM (active)	–
Cc1cccc(C)c1C	–	inactive
O=c1cc(-c2ccccc2)oc2cc(O)cc(O)c12	5.66 µM (active)	–
COc1cc2ncnc(Nc3cccc(Cl)c3)c2cc1OC	–	inactive
O=C(O)c1ccc([N+](=O)[O-])cc1	–	inactive
O=C(O)C[C@H](O)C[C@H](O)/C=C/c1c(C2CC2)nc2ccccc2c1-c1ccc(F)cc1	0.0418 µM (active)	–
Nc1cc([N+](=O)[O-])ccc1Cl	–	inactive
CC(C)c1cccc(O)c1	–	inactive
CC1(C)[C@H](C(=O)OCc2cccc(Oc3ccccc3)c2)[C@@H]1C=C(Cl)Cl	–	inactive
C=CC(C)(C)O	–	inactive
Cc1ccc2n[nH]nc2c1	–	inactive
C=CCOc1nc(OCC=C)nc(OCC=C)n1	31.7 µM (active)	–
Nc1ccc(F)c([N+](=O)[O-])c1	–	inactive
CC1COc2ccccc2N1C(=O)C(Cl)Cl (stereo not given)	9.46 µM (active)	–

— PubChem BioAssay (EPA / NIEHS)
